Rows were chosen to be rich in hits. Some 19% of all compounds tested hit in one or more screens of this group.
Shiga toxin inh: blocks Shiga toxin action in Vero cells; Vero cells, Shiga toxin protein synthesis inhibition reporter; inhibition, % at 38.7 µM; 9.2% of 290,000 active; AID 2315; in the data active = inhibition mostly above about 28%, no sharp cut-off; inactive = mostly below about 43%; note: 0% is about no effect
Cycloheximide cs: counter-screen for Shiga toxin inhibitors: cycloheximide protein synthesis inhibition. cell reporter, cycloheximide protein synthesis inhibition counterscreen. max response, %. 12% of 300,000 active. AID 2314; in the data active = max response mostly above about 13%, no sharp cut-off; inactive = mostly below about 14%; note: read at 38.3 µM for the half of the compounds with a filed dose; 0% is about no effect
SARS PLP yeast: SARS-CoV PLP inhibition in yeast | S. cerevisiae expressing SARS-CoV PLpro, growth rescue | 0.19% of 330,000 active | Potency, µM (doses to about 32.9 µM), without a hit: at the top dose activity, positive = growth rescue, most hits filed as activators; calls by dose curve; note: potency is the fitted concentration of half-maximal effect; 0% is about no effect; nearly all actives have a fitted effect of over 55% in size
Pf growth 96h: P. falciparum growth inhibition at 96 hours | P. falciparum luciferase reporter growth, 96 h | Potency, µM (highest dose often 28.7 µM), for inactives: at the highest dose activity change, negative = inhibition, usual class: inhibitors | 6.9% of 320,000 active; note: potency is the fitted concentration of half-maximal effect; % is set by controls: 0 for no effect and ±100 for the full control effect
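P. falciparum expressing integrated firefly luciferase grown in erythrocytes (2% hematocrit, 0.05% parasitemia final) with compounds for 96 hours at 37 C, 5% CO2. Growth inhibition read as loss of luminescence after adding luciferase detection reagent.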
Pf growth 48h: P. falciparum growth inhibition at 48 hours (one generation). Potency, µM (titrated, usually from 28.7 µM), for inactives: at the highest dose activity change, negative = inhibition, actives largely listed as inhibitors. P. falciparum luciferase growth in erythrocytes, 48 h. 5.9% of 310,000 active; note: potency is the fitted concentration of half-maximal effect; % is set by controls: 0 for no effect and ±100 for the full control effect
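Cell-based growth assay: transgenic P. falciparum expressing firefly luciferase, cultured in red cells within RPMI 1640 containing 0.5% w/v Albumax, 24 mM bicarbonate and gentamycin. A drop in luciferase activity indicates inhibition.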
AMA1 RON2 block: AMA1-RON2 (P. falciparum) interaction inhibition; AlphaScreen AMA1-biotinylated RON2 peptide binding; Potency, µM (series often up to 58.2 µM), for inactives: top-dose activity change, negative = inhibition, usual class: inhibitors; 0.2% of 360,000 active; AID 720542;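 note: potency is the fitted concentration of half-maximal effect; 0% = vehicle wells and -100% = peptide control; nearly all actives have a fitted effect of over 45% in size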
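AMA1 (3D7) with his tag at 25 nM final met compounds first, then biotinylated RON2 peptide at 25 nM; detection used donor plus acceptor beads, 10 µg/mL apiece, read by AlphaScreen after 30 min at room temperature.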
* = called active by the depositor; i = inactive; ? = inconclusive; . = no result given; [ ] = dose if it differs, or a comment. Unless noted, calls come from the whole dose curve; as a rule, active = well fitted curve in the direction sought with a large enough effect; inconclusive = small, poorly fitted or top-dose-only effect, or another doubt; inactive = no such curve, though single readings can be large; an effect the other way counts as inactive or inconclusive.

SMILES	Shiga toxin inh	Cycloheximide cs	SARS PLP yeast	Pf growth 96h	Pf growth 48h	AMA1 RON2 block
Cn1c(SCc2ccccc2F)nnc1-c1ccccn1	109*	44*	-1%	11%	275%	-8%
CSc1ncnc2c1cnn2-c1ccc(C)cc1C	140*	35*	-6%	46%	42%	-8%
CNC(=S)N(CCc1c(C)[nH]c2ccc(C)cc12)Cc1ccc(OC)c(OC)c1	-9	-5	-11%	10µM*	?	-5%
CC(C)(C)NC(=O)C(=O)NNC(=O)c1cccc(F)c1	44	38*	-2%	70%	166%	71%
CC1(C(=O)NS(=O)(=O)c2ccc3c(c2)CCO3)CCN1C(=O)CCC1CCCC1 (stereo not drawn)	.	.	.	.	.	-3%
COc1ccc(OC)c(/C=N/NC(=O)C(=O)N2CCCC2)c1	-8	11	1%	?	36%	-13%
S=C(c1ccc[nH]1)N1CCOCC1	-3	-3	-5%	-16%	-8%	49%
Cc1cccc(CNC(=O)Nc2nnc([C@H]3C[C@H](O)[C@@H](CO)O3)s2)c1	.	.	.	.	.	-5%
CCOC(=O)C1=CCC(c2ccc(Cl)cc2)N(S(=O)(=O)c2ccc(C)cc2)C1 (stereo not drawn)	.	.	.	.	.	14%
CCc1ccc2oc(=O)cc(CN3CCCCC3)c2c1	-8	-3	1%	5.2µM*	12µM*	3%
O=C1N/C(=N\c2ccccn2)SC1Cc1ccccc1Cl (stereo not drawn)	22	5	1%	?	?	33%
CCOP(=O)(OCC)C(NC(=O)Nc1ccc(C)c(Cl)c1)c1ccccc1 (stereo not drawn)	19	7	3%	15µM*	?	-3%
CCn1c(=O)c(C(=O)CN2CCN(S(=O)(=O)c3ccccc3)CC2)c(N)n(Cc2ccccc2)c1=O	-3	-5	1%	?	-12%	13%
Cc1ccc(NC(=O)COC(=O)c2cc(Cl)cc(Cl)c2)c(Br)c1	-10	-5	24%	-28%	20%	-8%
Cc1cc(C)c2cc(CN(Cc3nnnn3C3CCCCC3)CC3CCCO3)c(=O)[nH]c2c1 (stereo not drawn)	-8	-8	1%	4%[5.75 µM]	13µM*	0%
CC(C)OC(=O)CSc1nc2ccccc2s1	64*	49*	-3%	?	26%	-9%
CCCc1cc(C(=O)Nc2cccc([N+](=O)[O-])c2)cs1	104*	65*	-13%	33%	65%	0%
O=S(=O)(Nc1ccccn1)c1ccc(Cl)c2ccccc12	26	8	1%	88%	25%	8%
O=c1c(-c2ccc(Br)cc2)[n+]([O-])c2ccccc2n1OCc1ccccn1	23	0	1%	0%	5%	18%
Cc1nnc(NC(=O)c2ccc(S(=O)(=O)N3CCCCC3C)cc2)o1 (stereo not drawn)	-4	-2	0%	?	12µM*	22%
CCOC(=O)c1[nH]c(C)c(C(=O)C(C)C)c1C	17	17*	1%	68%	.	-4%
Cc1ccc(S(=O)(=O)c2nnn3c2nc(NCCCN2CCCC2=O)c2ccccc23)cc1C	1	-2	8%	?	?	-10%
O=C(Oc1c(CN2CCOCC2)cc(Cl)c2cccnc12)c1cccs1	12	2	?	0.74µM*	2.6µM*	-22%
COC(=O)c1ccccc1NC(=S)NC(=O)COc1ccccc1Cl	-7	-3	-3%	24%	26%	22%
Cc1ccc(C(=O)NNC(=O)COc2ccc(Cl)cc2C)o1	.	.	-6%	-14%	-6%	81%
SMILES	Shiga toxin inh	Cycloheximide cs	SARS PLP yeast	Pf growth 96h	Pf growth 48h	AMA1 RON2 block
COc1ccc(N=Nc2nc(-c3ccccc3)c(-c3ccccc3)[nH]2)cc1	-3	-3	-32%	?	?	?
O=C(CSc1nnc(Cc2cc(=O)[nH]c(=O)[nH]2)n1-c1ccc(Cl)cc1)N1CCc2ccccc21	-5	-4	2%	?	2.9µM*	.
Cc1cc(S(=O)(=O)Nc2ccc(C(=O)NCC(c3ccccc3)N(C)C)cc2)ccc1F (stereo not drawn)	-6	-1	-1%	10µM*	-15%	-13%
CCCCOc1ccc(CSc2ncn[nH]2)cc1	61	26*	-4%	10%	49%	28%
COc1ccc(C(=O)COC(=O)CNS(=O)(=O)c2ccc(C)cc2)cc1	-12	-2	1%	-9%	1%	?
O=C(c1ccccc1)N1CCN(S(=O)(=O)c2ccccc2)CC1	-6	-5	-3%	30%	?	1%
O=C(Nc1ccc(OC(F)(F)F)cc1)c1ccc2nc[nH]c2c1	.	33*	1%	4%	26%	0%
N#CCCN/N=C(/Cc1nc2ccccc2[nH]1)c1ccc(Cl)cc1	67*	30*	-1%	.	?	.
Cc1cc2cc(CN(Cc3nnnn3C3CCCCC3)CC3CCCO3)c(=O)[nH]c2cc1C (stereo not drawn)	-10	-3	3%	-11%	8.3µM*	-7%
Cc1ccc2c(C)c(C(=O)N(Cc3ccc(F)cc3)C3CCS(=O)(=O)C3)oc2c1 (stereo not drawn)	-3	-6	-6%	?	-14%	11%
CCO[C@@H]1OC(C(=O)N2CCN(Cc3ccc4c(c3)OCO4)CC2)=C[C@H](c2ccc(Br)cc2)[C@H]1CCCO	-13	-2	0%	4.1µM*	1.3µM*	-19%
CCOC(=O)CC(c1ccc([N+](=O)[O-])cc1)n1c(C)ccc1C (stereo not drawn)	-2	-2	3%	?	?	-17%
Cc1nc2ccccn2c1C(=O)CSc1cccc(Cl)c1	38	12	-29%	?	?	17%
Cc1ccc(NC(=O)CSCc2cc(=O)n3cc(C)sc3n2)cc1	-8	-1	5%	63%	18%	7%
O=C(CSc1nnc(-c2ccccc2Cl)o1)Nc1ccc2c(c1)OCCO2	13	14	2%	i	i	-13%
O=C(Cc1csc(NC(=O)c2ccccc2)n1)NO	-1	8	0%	?	?	104%
NNC(=O)c1cc2c(s1)CCCCCC2	-4	-2	3%	?	?	-19%
C/C(N)=C(/C#N)C(=O)COC(=O)c1cc2c(s1)CCCC2	60*	35*	-1%	127%	93%	-2%
CCOC(=O)N1CCC(NS(=O)(=O)c2cc(C(=O)OC)n(C)c2)CC1	1	-2	0%	63%	3%	-3%
O=S(=O)(c1ccc(-c2nnco2)cc1)N1CCCCC1	-5	-3	1%	0%	9%	-8%
COC(=O)n1c(=O)oc2ccccc21	6	-3	-3%	24%[5.75 µM]	-4%	-4%
Cc1ccc(C)c(NC(=S)/C(=C(\[O-])c2ccc(Cl)s2)[n+]2ccccc2)c1	35	11	0%	5.9µM*	?	-1%
COc1ccccc1OCCNC(=O)c1ccccc1OCc1c(C)noc1C	.	.	0%	?	-25%	-5%
Cc1occc1C(=O)Nc1nnc(-c2cccs2)s1	107*	34*	1%	62%	66%	-14%
CC(=O)Nc1ccc(NC(=O)c2c(C)nc3ccccn23)cc1	32	4	-3%	.	41%	9%
CCc1cc2c(=O)c(-c3ccc4c(c3)OCCO4)c(C)oc2cc1OS(C)(=O)=O	7	0	-13%	4.1µM*	?	-8%

Compound activity: PubChem, National Center for Advancing Translational Sciences (NCATS)
